Results from PubChem BioAssay (EPA / NIEHS).
Active and inactive are the calls of the source. Rule for the calls: active = hit-call score of the fitted dose curve at least 0.9, where 1 is the maximum; inactive = score below 0.9.

Legend:
Settings in all cases: mRNA level, 48 h; actives raise or lower the signal
[1] = read-out: Peroxisomal acyl-coenzyme A oxidase 1 (ACOX1) gene, ACOX1 (gene 51); experiment: LTEA_HepaRG_ACOX1: Life Technologies and Expression Analysis (LTEA) Assay for Peroxisomal acyl-coenzyme A oxidase 1 (ACOX1) gene using HepaRG (AID 2283467)
Procedure, shortened: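 Human HepaRG hepatic cultures, 48 h treatment with test chemicals up to 100 uM. ACOX1 expression read by qRT-PCR relative to 0.5% DMSO vehicle.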

[2] = read-out: Alkaline Phosphatase, Placental (ALPP) gene, ALPP (gene 250); experiment: LTEA_HepaRG_ALPP: Life Technologies and Expression Analysis (LTEA) Assay for Alkaline Phosphatase, Placental (ALPP) gene using HepaRG (AID 2283468);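 for AC50: differentiated human HepaRG liver cells in serum-free induction medium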
Procedure, shortened: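 HepaRG, 48 h plating then 48 h dosing, serum-free induction medium, 0.5% DMSO. 8 conc, half-log, max 100 uM, duplicates. Endpoint: ALPP transcript by qRT-PCR, housekeeping-normalized; gain or loss fitted vs DMSO.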

[3] = read-out: Bcl-2 (BAD) gene, BAD (gene 572); experiment: LTEA_HepaRG_BAD: Life Technologies and Expression Analysis (LTEA) Assay for Bcl-2 (BAD) gene using HepaRG (AID 2283469)
Procedure, shortened: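 Activity values reflect up- or down-regulation of BAD mRNA in human HepaRG hepatic cells treated 48 h in serum-free medium, with eight-point half-log dosing capped at 100 uM and 0.5% DMSO vehicle.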

[4] = read-out: Bcl-2 (BAX) gene, BAX (gene 581); experiment: LTEA_HepaRG_BAX: Life Technologies and Expression Analysis (LTEA) Assay for Bcl-2 (BAX) gene using HepaRG (AID 2283470)
Procedure, shortened: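 Human HepaRG cells treated in duplicate for 48 h across eight concentrations (max 100 uM, 0.5% DMSO); BAX expression measured by qRT-PCR.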

[5] = read-out: adenosine kinase (ADK) gene, ADK (gene 132); experiment: LTEA_HepaRG_ADK: Life Technologies and Expression Analysis (LTEA) Assay for adenosine kinase (ADK) gene using HepaRG (AID 2283471)
Procedure, shortened: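 Read-out is ADK transcript level measured by qRT-PCR and normalised to three housekeeping genes. Cells are human HepaRG, dosed for 48 h at up to 100 uM in 0.5% DMSO. Gain or loss of signal is fitted against DMSO controls.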

[6] = read-out: Apolipoprotein A-V (APOA5) gene, APOA5 (gene 116519); experiment: LTEA_HepaRG_APOA5: Life Technologies and Expression Analysis (LTEA) Assay for Apolipoprotein A-V (APOA5) gene using HepaRG (AID 2283474)
Procedure, shortened: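 Readout is APOA5 transcript level by qRT-PCR on Fluidigm dynamic arrays, normalized to three housekeeping genes. HepaRG cultures received chemicals for 48 h at up to 100 uM (half-log steps, 0.5% DMSO), with gain or loss scored relative to DMSO.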

[7] = read-out: Apoptosis regulator Bcl-2 (Homo sapiens) (UniProt P10415); experiment: LTEA_HepaRG_BCL2: Life Technologies and Expression Analysis (LTEA) Assay for Bcl-2 gene using HepaRG (AID 2283475);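 note: BCL2 transcript by TaqMan qRT-PCR normalised to ACTB GAPDH and POLR2A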
Procedure, shortened: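 Each chemical was tested in duplicate on HepaRG cultures held in serum-free induction medium for 48 h, highest concentration 100 uM with half-log dilutions. Transcript levels came from multiplexed qRT-PCR, normalised to housekeeping genes; activity was scored in either direction relative to DMSO.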

[8] = read-out: Bcl-2 (BID) gene, BID (gene 637); experiment: LTEA_HepaRG_BID: Life Technologies and Expression Analysis (LTEA) Assay for Bcl-2 (BID) gene using HepaRG (AID 2283476)
Procedure, shortened: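 Assay used HepaRG hepatic cells treated 48 h in serum-free medium with half-log dilutions from 100 uM. Endpoint: BID mRNA, qRT-PCR, normalized to ACTB/GAPDH/POLR2A.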

Caspase-3 (Homo sapiens) = Caspase-3 (Homo sapiens) (UniProt P42574); experiment: LTEA_HepaRG_CASP3: Life Technologies and Expression Analysis (LTEA) Assay for cysteine-aspartic acid protease (CASP3) using HepaRG (AID 2283477)
Caspase-3 (Homo sapiens), sequence (P42574 whole entry, looked up): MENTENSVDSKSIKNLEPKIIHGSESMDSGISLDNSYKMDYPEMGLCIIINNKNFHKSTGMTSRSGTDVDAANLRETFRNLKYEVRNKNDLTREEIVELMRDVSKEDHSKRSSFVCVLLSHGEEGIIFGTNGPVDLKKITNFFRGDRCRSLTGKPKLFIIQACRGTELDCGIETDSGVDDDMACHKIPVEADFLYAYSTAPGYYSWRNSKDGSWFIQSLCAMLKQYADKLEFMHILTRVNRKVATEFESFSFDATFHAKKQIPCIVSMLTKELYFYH
Procedure, shortened: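 Read-out is CASP3 mRNA level by TaqMan qRT-PCR in human HepaRG cells after 48 h chemical exposure. Eight half-log concentrations topping at 100 uM were tested in 0.5% DMSO; gain or loss was fitted relative to DMSO.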

[9] = read-out: Cytochrome P450 (CYP24A1), CYP24A1 (gene 1591); experiment: LTEA_HepaRG_CYP24A1: Life Technologies and Expression Analysis (LTEA) Assay for Cytochrome P450 (CYP24A1) using HepaRG (AID 2283478)
Procedure, shortened: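 HepaRG, 48 h chemical exposure, 8-pt half-log CRC from 100 uM, 0.5% DMSO vehicle, duplicates. Endpoint: CYP24A1 mRNA by Fluidigm TaqMan qRT-PCR, normalized ACTB/GAPDH/POLR2A; gain/loss fit vs DMSO.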

[10] = read-out: Cytochrome P450 (CYP1A2), CYP1A2 (gene 1544); experiment: LTEA_HepaRG_CYP1A2: Life Technologies and Expression Analysis (LTEA) Assay for Cytochrome P450 (CYP1A2) using HepaRG (AID 2283479)
Procedure, shortened: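 CYP1A2 transcript induction or loss, quantified by Fluidigm qRT-PCR against three housekeeping genes, was fitted bidirectionally against 0.5% DMSO controls. Human HepaRG cells received eight half-log concentrations from 100 uM over 48 h.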

[11] = read-out: Cytochrome P450 (CYP2B6), CYP2B6 (gene 1555); experiment: LTEA_HepaRG_CYP2B6: Life Technologies and Expression Analysis (LTEA) Assay for Cytochrome P450 (CYP2B6) using HepaRG (AID 2283481)
Procedure, shortened: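 HepaRG cells plated 48 h, switched to serum-free induction medium, then dosed 48 h (8 points, half-log from 100 uM, 0.5% DMSO). RNA isolated; CYP2B6 expression measured by qRT-PCR; gain or loss fitted relative to DMSO.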

[12] = read-out: Cytochrome P450 2C19 (Homo sapiens) (UniProt P33261); experiment: LTEA_HepaRG_CYP2C19: Life Technologies and Expression Analysis (LTEA) Assay for CYP2C19 using HepaRG (AID 2283482)
Procedure, shortened: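 Transcript levels of CYP2C19 were quantified by qRT-PCR after HepaRG cells were treated for 48 hours with test chemicals up to 100 uM (eight half-log concentrations, 0.5% DMSO vehicle). Gain or loss of signal was fitted relative to DMSO.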

CYP2C8 (gene 1558) = experiment: LTEA_HepaRG_CYP2C8: Life Technologies and Expression Analysis (LTEA) Assay for CYP2C8 using HepaRG (AID 2283483)
Procedure, shortened: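 This is a transcriptional endpoint in HepaRG cultures: 48 h exposure, highest concentration 100 uM. CYP2C8 mRNA is quantified by TaqMan qRT-PCR.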

CYP2C9 (gene 1559) = experiment: LTEA_HepaRG_CYP2C9: Life Technologies and Expression Analysis (LTEA) Assay for CYP2C9 using HepaRG (AID 2283484)
Procedure, shortened: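 Eight-point concentration-response (highest 100 uM, half-log dilutions) in HepaRG cells for 48 h; CYP2C9 expression by qRT-PCR normalized to ACTB, GAPDH, POLR2A. Bidirectional fit, DMSO baseline.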

CYP2E1 (gene 1571) = experiment: LTEA_HepaRG_CYP2E1: Life Technologies and Expression Analysis (LTEA) Assay for CYP2E1 using HepaRG (AID 2283485)
Procedure, shortened: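 Assay uses 48 h exposure of HepaRG hepatic cells, eight concentrations to 100 uM. Expression of CYP2E1 is quantified by TaqMan qRT-PCR with ACTB, GAPDH and POLR2A normalization; curves fitted in both directions relative to vehicle.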

CYP4A11 (gene 1579) = experiment: LTEA_HepaRG_CYP4A11: Life Technologies and Expression Analysis (LTEA) Assay for CYP4A11 using HepaRG (AID 2283486)
Procedure, shortened: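 HepaRG, 48 h chem exposure, 8 conc (100 uM top, half-log), 0.5% DMSO vehicle; qRT-PCR readout, housekeeping-gene normalized; bidirectional curve fit vs DMSO baseline.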

BCL2L11 (gene 10018) = experiment: LTEA_HepaRG_BCL2L11: Life Technologies and Expression Analysis (LTEA) Assay for Bcl-2 (BCL2L11) gene using HepaRG (AID 2283473)
Procedure, shortened: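 Read-out is BCL2L11 transcript level by qRT-PCR, normalized to three housekeeping genes and fitted bidirectionally against 0.5% DMSO vehicle. HepaRG cells received chemicals for 48 h in serum-free induction medium, 100 uM down in half-log dilutions.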

[13] = read-out: cysteine-aspartic acid protease (CASP8), CASP8 (gene 841); experiment: LTEA_HepaRG_CASP8: Life Technologies and Expression Analysis (LTEA) Assay for cysteine-aspartic acid protease (CASP8) using HepaRG (AID 2283480)
Procedure, shortened: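 Concentration-response in duplicate up to 100 uM (half-log steps, 0.5% DMSO) on differentiated HepaRG cultures for 48 h. Expression change of CASP8 mRNA is determined by TaqMan qRT-PCR with housekeeping-gene normalization.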

Measured: AC50

Cytochrome P450 2C19 (Homo sapiens), sequence (P33261 whole entry, looked up): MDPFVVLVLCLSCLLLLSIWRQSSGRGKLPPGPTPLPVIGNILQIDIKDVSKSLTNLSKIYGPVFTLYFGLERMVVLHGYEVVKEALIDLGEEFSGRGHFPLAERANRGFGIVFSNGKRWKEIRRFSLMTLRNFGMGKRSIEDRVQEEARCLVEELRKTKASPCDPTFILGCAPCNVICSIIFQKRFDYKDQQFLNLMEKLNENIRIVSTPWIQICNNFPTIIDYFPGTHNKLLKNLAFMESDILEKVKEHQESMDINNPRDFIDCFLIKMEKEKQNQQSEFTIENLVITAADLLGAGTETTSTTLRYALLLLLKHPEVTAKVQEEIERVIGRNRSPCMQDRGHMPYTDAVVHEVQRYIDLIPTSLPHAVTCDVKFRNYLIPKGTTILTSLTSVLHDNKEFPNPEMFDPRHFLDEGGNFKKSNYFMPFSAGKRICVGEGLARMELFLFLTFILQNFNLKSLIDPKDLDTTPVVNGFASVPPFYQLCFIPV
Apoptosis regulator Bcl-2 (Homo sapiens), sequence (P10415 whole entry, looked up): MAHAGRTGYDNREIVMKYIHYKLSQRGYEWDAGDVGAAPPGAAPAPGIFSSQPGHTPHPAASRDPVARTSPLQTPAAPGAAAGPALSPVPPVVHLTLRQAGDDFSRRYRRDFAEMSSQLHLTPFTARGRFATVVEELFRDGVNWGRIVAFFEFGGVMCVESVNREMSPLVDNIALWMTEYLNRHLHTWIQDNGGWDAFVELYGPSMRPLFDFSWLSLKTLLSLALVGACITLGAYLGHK

Oc1c(Cl)c(Cl)c(Cl)c(Cl)c1Cl
inactive: [3] | [4] | [7] | [9]
active: [1] 3.29 µM | [2] 5.48 µM | [5] 6.68 µM | [6] 3.95 µM | [8] 4.97 µM | Caspase-3 (Homo sapiens) 6.5 µM | [10] 3.83 µM | [11] 3.43 µM | [12] 4.27 µM | CYP2C8 (gene 1558) 4.44 µM | CYP2C9 (gene 1559) 3.08 µM | CYP2E1 (gene 1571) 1.94 µM | CYP4A11 (gene 1579) 4.37 µM

O=S(=O)(O)C(F)(F)C(F)(F)C(F)(F)C(F)(F)C(F)(F)C(F)(F)F
active: [1] 6.58 µM | [6] 3.42 µM | [11] 24.6 µM | [12] 32 µM | CYP2C8 (gene 1558) 50 µM | CYP2C9 (gene 1559) 6.28 µM | CYP4A11 (gene 1579) 22.8 µM
not listed: BCL2L11 (gene 10018) | [13]
inactive: all other assays above

c1ccc(-c2ccccc2)cc1
not listed: [8] | [13]
inactive: all other assays above

Cc1ccccc1O
active: [11] 24.4 µM
not listed: [8] | BCL2L11 (gene 10018)
inactive: all other assays above

CCNc1nc(NC(C)C)nc(SC)n1
active: [2] 17.9 µM | [11] 1.11 µM | [12] 2.45 µM | CYP2E1 (gene 1571) 29.1 µM | CYP4A11 (gene 1579) 50 µM
not listed: BCL2L11 (gene 10018)
inactive: all other assays above

CCSC(=O)N(CC)C1CCCCC1
active: [11] 32.9 µM
not listed: CYP2C8 (gene 1558) | BCL2L11 (gene 10018)
inactive: all other assays above

Cc1cc2c3c(c1)C(c1ccccc1)=N[C@@H](NC(=O)c1ccncc1)C(=O)N3CC2
active: [2] 10.3 µM | [6] 62.5 µM | [10] 23.1 µM | [12] 3.58 µM | CYP2E1 (gene 1571) 17.9 µM | CYP4A11 (gene 1579) 40.4 µM
not listed: [8] | BCL2L11 (gene 10018) | [13]
inactive: all other assays above
